# PubChem BioAssay (Tox21)
# Inconclusive results are not listed. Active and inactive are the calls of the source. Calls follow the shape of the full dose curve.
# Test: qHTS assay for small molecule agonists of the p53 signaling pathway - cell viability (AID 651633);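 also: p53RE-bla HCT reporter cells with a stable beta-lactamase p53 reporter; nearly all actives have a fitted effect of over 30% in size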
# Details: p53RE-bla HCT-116 viability, ATP luminescence, 16 h; series mostly up to 83.3 µM
# From the text: National Center for Advancing Translational Sciences [NCATS]
# NIH Chemical Genomics Center [NCGC]
# U.S. Environmental Protection Agency [EPA]
# National Institutes of Environmental Health Sciences [NIEHS]
# National Toxicology Program [NTP]
# U.S. Food and Drug Administration [FDA]
# p53, a tumor suppressor protein, is activated following cellular insult, including DNA damage and other cellular stresses. The activation of p53 regulates cell fate by inducing DNA repair, cell cycle arrest, apoptosis, or cellular senescence. The activation of p53, therefore, is a good indicator of DNA damage and other cellular stresses. […] The activation of the reporter gene under culture conditions can be detected by fluorescence intensity. This cell line was used to screen the Tox21 compound library in a 1536-well plate format and to identify agonists that activate the p53 signaling pathway.
# Tox21 Assay Protocol Summary:
# The p53RE-bla cells were dispensed at 4,000 cells/5 ul/well in 1536-well black wall/clear bottom plates using a Multidrop dispenser. After the assay plates were incubated at a 37 C/5% CO2 incubator for 5 hours, 23 nL of compounds dissolved in DMSO, positive controls or DMSO only was transferred to the assay plate by a pin tool. The plates were incubated at 37 C for 16 hours. After 1 uL of LiveBLAzerTM B/G FRET substrate was added using a Flying Reagent Dispenser, the plates were incubated at room temperature for 2 hours, and fluorescence intensity was measured by an Envision plate reader.
# For cell viability readout that measures cytotoxicity, 4 ul/well of CellTiter-Glo reagent was added into the assay plates using a Flying Reagent Dispenser. After 30 min incubation at room temperature, the luminescence intensity in the plates was measured using a ViewLux plate reader.
row,Structure (SMILES),outcome
1,O=C(CN1CCN(Cc2ccc3c(c2)OCO3)CC1)N1c2ccccc2Sc2ccccc21,inactive
2,CCOC(=O)OCC/C(SC(=O)OCC)=C(\C)N(C=O)Cc1cnc(C)nc1N,inactive
3,NC(Cc1c[nH]c2ccccc12)C(=O)O (stereo not given),inactive
4,CCC(CO)CO,inactive
5,C=C(C)[C@@H]1CC[C@@H](C)C[C@@H]1O,inactive
6,CCOC(=O)CC(CC(=O)OCC)(OC(C)=O)C(=O)OCC,inactive
7,CC(C)c1ccccc1O,inactive
8,CC(=O)Nc1ccc(C)cc1,inactive
9,CC(C)CCO,inactive
10,CO[Si](CCCCl)(OC)OC,inactive
11,CC(C)CCC(=O)CCC(C)C,inactive
12,Cc1oc(=O)oc1CN1CCN(c2cc3c(cc2F)c(=O)c(C(=O)O)c2n3C(C)S2)CC1 (stereo not given),inactive
13,O=c1cc(O)c(Cl)c[nH]1,inactive
14,FC(F)(F)c1ccc(Cl)cc1Cl,inactive
15,CCOc1ccc(NC(=O)OC(C)C)cc1OCC,inactive
16,CCS(=O)(=O)CCn1c([N+](=O)[O-])cnc1C,inactive
17,CC(C)COC(=O)CCCCC(=O)OCC(C)C,inactive
18,CCCCC[Si](OCC)(OCC)OCC,inactive
19,Cc1cc(C)cc([N+](=O)[O-])c1,inactive
20,CC1(N)CCC(C(C)(C)N)CC1 (stereo not given),inactive

row,Structure (SMILES),outcome
1,Nc1ccnc(=O)[nH]1,inactive
2,COCC(=O)Nc1c(I)c(C(=O)NCC(O)CO)c(I)c(C(=O)N(C)CC(O)CO)c1I (stereo not given),inactive
3,O=C1CC[C@H](C(=O)N2CCCCC2)N1,inactive
4,C=CCOc1c(Br)cc(Br)cc1Br,inactive
5,CN(C1CCCCC1)S(=O)(=O)c1ccccc1N,inactive
6,CCCCCCCCC(=O)OCC,inactive
7,CC(C)(C)NCCO,inactive
8,C=C(C)C(=O)OCCCCCCOC(=O)C(=C)C,inactive
9,Nc1ccc(S(=O)(=O)NC(=O)c2ccccc2)cc1,inactive
10,SCCSCCS,inactive
11,c1ccc(CNc2ncnc3nc[nH]c23)cc1,inactive
12,CC(=O)OC(C(=O)c1ccccc1)c1ccccc1 (stereo not given),inactive
13,CN[C@@H]1[C@H](O)[C@H](NC)[C@H]2O[C@@]3(O)C(=O)C[C@@H](C)O[C@H]3O[C@@H]2[C@H]1O,inactive
14,Nc1c(NC/C=C\COc2cc(CN3CCCCC3)ccn2)c(=O)c1=O,inactive
15,OCCCCCCCl,inactive
16,O=C1NC2NC(=O)NC2N1 (stereo not given),inactive
17,O=[Si]=O,inactive
18,CCN(CCC#N)c1ccccc1,inactive
19,CCC1Nc2cc(Cl)c(S(N)(=O)=O)cc2S(=O)(=O)N1 (stereo not given),inactive
20,O=C(/C=C/c1ccccc1)NCCO,inactive
